Test results reported in paper PMC8222333, “AsCas12a ultra nuclease facilitates the rapid generation of therapeutic cell medicines”.

Key:
Assay in all cases: Spec-seq (native PAGE EMSA with sequencing of bound and unbound); 25 mM Tris-HCl pH 7.4, 150 mM KCl, 5 mM MgCl2, 10% glycerol, 1 mM DTT, 40 ng/uL salmon sperm DNA; 400 nM Cas12a, 480 nM crRNA, 50 nM library, 37 C 1 h; native PAGE at room temperature; high values mean tight binding
Details in all cases: protein: recombinant
dAsCas12a S542R = dAsCas12a S542R (Acidaminococcus sp., UniProt U2UMQ6 1-1307, S542R;D908A;E993A;D1235A)
d-enCas12a = d-enCas12a (Acidaminococcus sp., UniProt U2UMQ6 1-1307, E174R;S542R;K548R;D908A;E993A;D1235A)
d-enCas12a-Ultra = d-enCas12a-Ultra (Acidaminococcus sp., UniProt U2UMQ6 1-1307, E174R;S542R;K548R;M537R;F870L;D908A;E993A;D1235A)
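Also: relative affinity from the bound to unbound sequence frequency ratio in Spec-seq.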

| Binder | binding signal (dAsCas12a S542R) [lnKA] | binding signal (d-enCas12a) [lnKA] | binding signal (d-enCas12a-Ultra) [lnKA] |
| --- | --- | --- | --- |
| GAGC (dsDNA) DNA 1: GCTATCTAGTGCTCAGTACGCACTGGAGCAGGAAACTTCTGGCAGGACCAGGTCATGAGATCGGAAGAGCACACGTCTGAACTCCAGTCA DNA 2: TGACTGGAGTTCAGACGTGTGCTCTTCCGATCTCATGACCTGGTCCTGCCAGAAGTTTCCTGCTCCAGTGCGTACTGAGCACTAGATAGC RNA: AAUUUCUACUCUUGUAGAUAGGAAACUUCUGGCAGGACC | -8.89 | -5.66 | -3.45 |
| GAGG (dsDNA) DNA 1: GCTATCTAGTGCTCAGTACGCACTGGAGGAGGAAACTTCTGGCAGGACCAGGTCATGAGATCGGAAGAGCACACGTCTGAACTCCAGTCA DNA 2: TGACTGGAGTTCAGACGTGTGCTCTTCCGATCTCATGACCTGGTCCTGCCAGAAGTTTCCTCCTCCAGTGCGTACTGAGCACTAGATAGC RNA: AAUUUCUACUCUUGUAGAUAGGAAACUUCUGGCAGGACC | -8.75 | -5.9 | -3.51 |
| GCAA (dsDNA) DNA 1: GCTATCTAGTGCTCAGTACGCACTGGCAAAGGAAACTTCTGGCAGGACCAGGTCATGAGATCGGAAGAGCACACGTCTGAACTCCAGTCA DNA 2: TGACTGGAGTTCAGACGTGTGCTCTTCCGATCTCATGACCTGGTCCTGCCAGAAGTTTCCTTTGCCAGTGCGTACTGAGCACTAGATAGC RNA: AAUUUCUACUCUUGUAGAUAGGAAACUUCUGGCAGGACC | -8.78 | -5.83 | -3.42 |
| GCCC (dsDNA) DNA 1: GCTATCTAGTGCTCAGTACGCACTGGCCCAGGAAACTTCTGGCAGGACCAGGTCATGAGATCGGAAGAGCACACGTCTGAACTCCAGTCA DNA 2: TGACTGGAGTTCAGACGTGTGCTCTTCCGATCTCATGACCTGGTCCTGCCAGAAGTTTCCTGGGCCAGTGCGTACTGAGCACTAGATAGC RNA: AAUUUCUACUCUUGUAGAUAGGAAACUUCUGGCAGGACC | -5 | -2.96 | -0.56 |
| GGAG (dsDNA) DNA 1: GCTATCTAGTGCTCAGTACGCACTGGGAGAGGAAACTTCTGGCAGGACCAGGTCATGAGATCGGAAGAGCACACGTCTGAACTCCAGTCA DNA 2: TGACTGGAGTTCAGACGTGTGCTCTTCCGATCTCATGACCTGGTCCTGCCAGAAGTTTCCTCTCCCAGTGCGTACTGAGCACTAGATAGC RNA: AAUUUCUACUCUUGUAGAUAGGAAACUUCUGGCAGGACC | -8.39 | -5.85 | -3.43 |
| GCCG (dsDNA) DNA 1: GCTATCTAGTGCTCAGTACGCACTGGCCGAGGAAACTTCTGGCAGGACCAGGTCATGAGATCGGAAGAGCACACGTCTGAACTCCAGTCA DNA 2: TGACTGGAGTTCAGACGTGTGCTCTTCCGATCTCATGACCTGGTCCTGCCAGAAGTTTCCTCGGCCAGTGCGTACTGAGCACTAGATAGC RNA: AAUUUCUACUCUUGUAGAUAGGAAACUUCUGGCAGGACC | -6.59 | -5.48 | -1.86 |
| GCAG (dsDNA) DNA 1: GCTATCTAGTGCTCAGTACGCACTGGCAGAGGAAACTTCTGGCAGGACCAGGTCATGAGATCGGAAGAGCACACGTCTGAACTCCAGTCA DNA 2: TGACTGGAGTTCAGACGTGTGCTCTTCCGATCTCATGACCTGGTCCTGCCAGAAGTTTCCTCTGCCAGTGCGTACTGAGCACTAGATAGC RNA: AAUUUCUACUCUUGUAGAUAGGAAACUUCUGGCAGGACC | -8.35 | -6.02 | -3.32 |
| GGCC (dsDNA) DNA 1: GCTATCTAGTGCTCAGTACGCACTGGGCCAGGAAACTTCTGGCAGGACCAGGTCATGAGATCGGAAGAGCACACGTCTGAACTCCAGTCA DNA 2: TGACTGGAGTTCAGACGTGTGCTCTTCCGATCTCATGACCTGGTCCTGCCAGAAGTTTCCTGGCCCAGTGCGTACTGAGCACTAGATAGC RNA: AAUUUCUACUCUUGUAGAUAGGAAACUUCUGGCAGGACC | -8.47 | -3.7 | -0.996 |
| GGAT (dsDNA) DNA 1: GCTATCTAGTGCTCAGTACGCACTGGGATAGGAAACTTCTGGCAGGACCAGGTCATGAGATCGGAAGAGCACACGTCTGAACTCCAGTCA DNA 2: TGACTGGAGTTCAGACGTGTGCTCTTCCGATCTCATGACCTGGTCCTGCCAGAAGTTTCCTATCCCAGTGCGTACTGAGCACTAGATAGC RNA: AAUUUCUACUCUUGUAGAUAGGAAACUUCUGGCAGGACC | -8.54 | -5.99 | -3.45 |
| GCCT (dsDNA) DNA 1: GCTATCTAGTGCTCAGTACGCACTGGCCTAGGAAACTTCTGGCAGGACCAGGTCATGAGATCGGAAGAGCACACGTCTGAACTCCAGTCA DNA 2: TGACTGGAGTTCAGACGTGTGCTCTTCCGATCTCATGACCTGGTCCTGCCAGAAGTTTCCTAGGCCAGTGCGTACTGAGCACTAGATAGC RNA: AAUUUCUACUCUUGUAGAUAGGAAACUUCUGGCAGGACC | -7.86 | -5.97 | -2.67 |
| GAGT (dsDNA) DNA 1: GCTATCTAGTGCTCAGTACGCACTGGAGTAGGAAACTTCTGGCAGGACCAGGTCATGAGATCGGAAGAGCACACGTCTGAACTCCAGTCA DNA 2: TGACTGGAGTTCAGACGTGTGCTCTTCCGATCTCATGACCTGGTCCTGCCAGAAGTTTCCTACTCCAGTGCGTACTGAGCACTAGATAGC RNA: AAUUUCUACUCUUGUAGAUAGGAAACUUCUGGCAGGACC | -8.58 | -5.78 | -3.48 |
| GCGT (dsDNA) DNA 1: GCTATCTAGTGCTCAGTACGCACTGGCGTAGGAAACTTCTGGCAGGACCAGGTCATGAGATCGGAAGAGCACACGTCTGAACTCCAGTCA DNA 2: TGACTGGAGTTCAGACGTGTGCTCTTCCGATCTCATGACCTGGTCCTGCCAGAAGTTTCCTACGCCAGTGCGTACTGAGCACTAGATAGC RNA: AAUUUCUACUCUUGUAGAUAGGAAACUUCUGGCAGGACC | -8.52 | -5.91 | -3.51 |
| GGAC (dsDNA) DNA 1: GCTATCTAGTGCTCAGTACGCACTGGGACAGGAAACTTCTGGCAGGACCAGGTCATGAGATCGGAAGAGCACACGTCTGAACTCCAGTCA DNA 2: TGACTGGAGTTCAGACGTGTGCTCTTCCGATCTCATGACCTGGTCCTGCCAGAAGTTTCCTGTCCCAGTGCGTACTGAGCACTAGATAGC RNA: AAUUUCUACUCUUGUAGAUAGGAAACUUCUGGCAGGACC | -8.47 | -5.75 | -3.35 |
| GGCA (dsDNA) DNA 1: GCTATCTAGTGCTCAGTACGCACTGGGCAAGGAAACTTCTGGCAGGACCAGGTCATGAGATCGGAAGAGCACACGTCTGAACTCCAGTCA DNA 2: TGACTGGAGTTCAGACGTGTGCTCTTCCGATCTCATGACCTGGTCCTGCCAGAAGTTTCCTTGCCCAGTGCGTACTGAGCACTAGATAGC RNA: AAUUUCUACUCUUGUAGAUAGGAAACUUCUGGCAGGACC | -8.26 | -4.74 | -1.64 |
| GGAA (dsDNA) DNA 1: GCTATCTAGTGCTCAGTACGCACTGGGAAAGGAAACTTCTGGCAGGACCAGGTCATGAGATCGGAAGAGCACACGTCTGAACTCCAGTCA DNA 2: TGACTGGAGTTCAGACGTGTGCTCTTCCGATCTCATGACCTGGTCCTGCCAGAAGTTTCCTTTCCCAGTGCGTACTGAGCACTAGATAGC RNA: AAUUUCUACUCUUGUAGAUAGGAAACUUCUGGCAGGACC | -8.88 | -5.71 | -3.48 |
| GCAC (dsDNA) DNA 1: GCTATCTAGTGCTCAGTACGCACTGGCACAGGAAACTTCTGGCAGGACCAGGTCATGAGATCGGAAGAGCACACGTCTGAACTCCAGTCA DNA 2: TGACTGGAGTTCAGACGTGTGCTCTTCCGATCTCATGACCTGGTCCTGCCAGAAGTTTCCTGTGCCAGTGCGTACTGAGCACTAGATAGC RNA: AAUUUCUACUCUUGUAGAUAGGAAACUUCUGGCAGGACC | -8.62 | -5.82 | -3.32 |
| GCAT (dsDNA) DNA 1: GCTATCTAGTGCTCAGTACGCACTGGCATAGGAAACTTCTGGCAGGACCAGGTCATGAGATCGGAAGAGCACACGTCTGAACTCCAGTCA DNA 2: TGACTGGAGTTCAGACGTGTGCTCTTCCGATCTCATGACCTGGTCCTGCCAGAAGTTTCCTATGCCAGTGCGTACTGAGCACTAGATAGC RNA: AAUUUCUACUCUUGUAGAUAGGAAACUUCUGGCAGGACC | -8.69 | -5.86 | -3.45 |
